# In the supplement of paper PMC4022240:
# ± gives the standard deviation.
# T1: HaloTag-ATRX ADD domain (163-292)
# T1 chain: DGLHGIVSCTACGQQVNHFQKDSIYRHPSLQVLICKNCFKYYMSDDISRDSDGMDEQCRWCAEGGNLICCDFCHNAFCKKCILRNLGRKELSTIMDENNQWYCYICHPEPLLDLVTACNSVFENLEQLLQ
# B1: H3 11-23 T G G Kme3 A P Rme K Q L A T K (peptide)
# chain: TGGKAPRKQLATK
# B2: H3 11-23 T G G Kme2 A P Rme K Q L A T K (peptide)
# chain: TGGKAPRKQLATK
# B3: H3 11-23 T G G K A P R Kme2 Q L A T K (peptide)
# chain: TGGKAPRKQLATK
# B4: H3 11-23 T G G K A P R Kme Q L A T K (peptide)
# chain: TGGKAPRKQLATK
# B5: H3 11-23 T G G Kme3 A P R Kme2 Q L A T K (peptide)
# chain: TGGKAPRKQLATK
# B6: H3 11-23 T G G Kme2 A P R Kme2 Q L A T K (peptide)
# chain: TGGKAPRKQLATK
# B7: H3 11-23 T G G Kme3 A P R Kme3 Q L A T K (peptide)
# chain: TGGKAPRKQLATK
# B8: H3 11-23 T G G Kme2 A P R Kme3 Q L A T K (peptide)
# chain: TGGKAPRKQLATK
# B9: H3 11-23 T G G K A P Rcit Kac Q L A T K (peptide)
# chain: TGGKAPRKQLATK
# B10: H3 11-23 T G G K A P R Kme3 Q L A T K (peptide)
# chain: TGGKAPRKQLATK
# How the values were obtained:
# Assay in all cases: peptide microarray binding signal (635 nm), min-max normalized on array (fraction of array maximum); higher = stronger binding
# Conditions in all cases: peptide region: H3 11-23
# [1] = target: T1, HaloTag-ATRX ADD domain (163-292)
# How it was run: (§1)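 Within each library, mean intensities of triplicate spots were min-max scaled to give the binding signal. The spots were histone 13-mer peptide–cellulose conjugates on nitrocellulose with a Cy3 tracer, blocked overnight at 4°C. They were then probed for 1 h at 4°C using biotin-labelled HaloTag reader fusions (10 nM to 1 μM) with streptavidin-Alexa Fluor 647 or rabbit histone antibodies (1:10,000 to 1:2,000) with anti-rabbit Alexa 647, and scanned at 635 nm for signal and 532 nm for misprints on an Axon GenePix 4000B.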
# [2] = target: HaloTag-ING2 PHD (mouse Ing2 200-280)
# How it was run: as §1
# [3] = target: anti-H3K4me3 antibody ab8580
# How it was run: as §1
# [4] = target: anti-H3K9me3 antibody ab8898
# How it was run: as §1
# [5] = peptide modifications: H3K14me3 H3R17me1, binder concentration: 1:2,000 dilution
# [6] = peptide modifications: H3K14me3 H3R17me1, binder concentration: 1:10,000 dilution
# [7] = peptide modifications: H3K14me2 H3R17me1, binder concentration: 1:2,000 dilution
# [8] = peptide modifications: H3K14me2 H3R17me1, binder concentration: 1:10,000 dilution
# [9] = peptide modifications: H3K18me2, binder concentration: 1:2,000 dilution
# [10] = peptide modifications: H3K18me2, binder concentration: 1:10,000 dilution
# [11] = peptide modifications: H3K18me1, binder concentration: 1:2,000 dilution
# [12] = peptide modifications: H3K18me1, binder concentration: 1:10,000 dilution
# [13] = peptide modifications: H3K14me3 H3K18me2, binder concentration: 1:2,000 dilution
# [14] = peptide modifications: H3K14me3 H3K18me2, binder concentration: 1:10,000 dilution
# [15] = peptide modifications: H3K14me2 H3K18me2, binder concentration: 1:2,000 dilution
# [16] = peptide modifications: H3K14me2 H3K18me2, binder concentration: 1:10,000 dilution
# [17] = peptide modifications: H3K14me3 H3K18me3, binder concentration: 1:2,000 dilution
# [18] = peptide modifications: H3K14me3 H3K18me3, binder concentration: 1:10,000 dilution
# [19] = peptide modifications: H3K14me2 H3K18me3, binder concentration: 1:2,000 dilution
# [20] = peptide modifications: H3K14me2 H3K18me3, binder concentration: 1:10,000 dilution
# [21] = peptide modifications: H3R17cit H3K18ac, binder concentration: 1:2,000 dilution
# [22] = peptide modifications: H3R17cit H3K18ac, binder concentration: 1:10,000 dilution
# [23] = peptide modifications: H3K18me3, binder concentration: 1:2,000 dilution
# [24] = peptide modifications: H3K18me3, binder concentration: 1:10,000 dilution
binder,measurement,setting,value
B1,peptide microarray binding signal,"[1]; peptide modifications: H3K14me3 H3R17me1, binder concentration: 50 nM",0.0176 ± 0.0022
same,peptide microarray binding signal,"[1]; peptide modifications: H3K14me3 H3R17me1, binder concentration: 500 nM",0.0147 ± 0.00081
same,peptide microarray binding signal,"[2]; peptide modifications: H3K14me3 H3R17me1, binder concentration: 10 nM",0.00609 ± 0.00015
same,peptide microarray binding signal,"[2]; peptide modifications: H3K14me3 H3R17me1, binder concentration: 100 nM",0.00772 ± 0.00033
same,peptide microarray binding signal,[3]; [5],0.00823 ± 0.00055
same,peptide microarray binding signal,[3]; [6],0.00502 ± 0.00025
same,peptide microarray binding signal,[4]; [5],0.0269 ± 0.0047
same,peptide microarray binding signal,[4]; [6],0.0115 ± 0.00069
B2,peptide microarray binding signal,"[1]; peptide modifications: H3K14me2 H3R17me1, binder concentration: 50 nM",0.00417 ± 0.00015
same,peptide microarray binding signal,"[1]; peptide modifications: H3K14me2 H3R17me1, binder concentration: 500 nM",0.0101 ± 0.00014
same,peptide microarray binding signal,"[2]; peptide modifications: H3K14me2 H3R17me1, binder concentration: 10 nM",0.00483 ± 0.00017
same,peptide microarray binding signal,"[2]; peptide modifications: H3K14me2 H3R17me1, binder concentration: 100 nM",0.00843 ± 0.0018
same,peptide microarray binding signal,[3]; [7],0.00376 ± 0.0005
same,peptide microarray binding signal,[3]; [8],0.00211 ± 8.9e-05
same,peptide microarray binding signal,[4]; [7],0.00378 ± 0.00014
same,peptide microarray binding signal,[4]; [8],0.00288 ± 8.6e-05
B3,peptide microarray binding signal,"[1]; peptide modifications: H3K18me2, binder concentration: 50 nM",0.00558 ± 0.00014
same,peptide microarray binding signal,"[1]; peptide modifications: H3K18me2, binder concentration: 500 nM",0.0142 ± 0.0013
same,peptide microarray binding signal,"[2]; peptide modifications: H3K18me2, binder concentration: 10 nM",0.004595 ± 2.3e-05
same,peptide microarray binding signal,"[2]; peptide modifications: H3K18me2, binder concentration: 100 nM",0.0225 ± 0.0074
same,peptide microarray binding signal,[3]; [9],0.00421 ± 0.00019
same,peptide microarray binding signal,[3]; [10],0.001541 ± 1.5e-05
same,peptide microarray binding signal,[4]; [9],0.00397 ± 0.00076
same,peptide microarray binding signal,[4]; [10],0.00231 ± 4.2e-05
B4,peptide microarray binding signal,"[1]; peptide modifications: H3K18me1, binder concentration: 50 nM",0.00433 ± 0.00015
same,peptide microarray binding signal,"[1]; peptide modifications: H3K18me1, binder concentration: 500 nM",0.0187 ± 0.00044
same,peptide microarray binding signal,"[2]; peptide modifications: H3K18me1, binder concentration: 10 nM",0.00979 ± 0.0017
same,peptide microarray binding signal,"[2]; peptide modifications: H3K18me1, binder concentration: 100 nM",0.0252 ± 0.0035
same,peptide microarray binding signal,[3]; [11],0.00217 ± 0.00021
same,peptide microarray binding signal,[3]; [12],0.00108 ± 1.9e-05
same,peptide microarray binding signal,[4]; [11],0.00293 ± 8.2e-05
same,peptide microarray binding signal,[4]; [12],0.00173 ± 6e-05
B5,peptide microarray binding signal,"[1]; peptide modifications: H3K14me3 H3K18me2, binder concentration: 50 nM",0.0154 ± 0.00095
same,peptide microarray binding signal,"[1]; peptide modifications: H3K14me3 H3K18me2, binder concentration: 500 nM",0.00933 ± 0.00068
same,peptide microarray binding signal,"[2]; peptide modifications: H3K14me3 H3K18me2, binder concentration: 10 nM",0.0107 ± 0.0026
same,peptide microarray binding signal,"[2]; peptide modifications: H3K14me3 H3K18me2, binder concentration: 100 nM",0.0194 ± 0.008
same,peptide microarray binding signal,[3]; [13],0.0408 ± 0.02
same,peptide microarray binding signal,[3]; [14],0.0276 ± 0.0038
same,peptide microarray binding signal,[4]; [13],0.0775 ± 0.0048
same,peptide microarray binding signal,[4]; [14],0.0328 ± 0.0026
B6,peptide microarray binding signal,"[1]; peptide modifications: H3K14me2 H3K18me2, binder concentration: 50 nM",0.00868 ± 0.00041
same,peptide microarray binding signal,"[1]; peptide modifications: H3K14me2 H3K18me2, binder concentration: 500 nM",0.0137 ± 0.0018
same,peptide microarray binding signal,"[2]; peptide modifications: H3K14me2 H3K18me2, binder concentration: 10 nM",0.00555 ± 0.00016
same,peptide microarray binding signal,"[2]; peptide modifications: H3K14me2 H3K18me2, binder concentration: 100 nM",0.0111 ± 0.00051
same,peptide microarray binding signal,[3]; [15],0.0136 ± 0.0033
same,peptide microarray binding signal,[3]; [16],0.0097 ± 0.0018
same,peptide microarray binding signal,[4]; [15],0.00616 ± 0.00078
same,peptide microarray binding signal,[4]; [16],0.00536 ± 0.00032
B7,peptide microarray binding signal,"[1]; peptide modifications: H3K14me3 H3K18me3, binder concentration: 50 nM",0.00652 ± 5.7e-05
same,peptide microarray binding signal,"[1]; peptide modifications: H3K14me3 H3K18me3, binder concentration: 500 nM",0.00876 ± 0.00042
same,peptide microarray binding signal,"[2]; peptide modifications: H3K14me3 H3K18me3, binder concentration: 10 nM",0.00865 ± 0.0015
same,peptide microarray binding signal,"[2]; peptide modifications: H3K14me3 H3K18me3, binder concentration: 100 nM",0.0149 ± 0.0019
same,peptide microarray binding signal,[3]; [17],0.45 ± 0.069
same,peptide microarray binding signal,[3]; [18],0.408 ± 0.048
same,peptide microarray binding signal,[4]; [17],0.18 ± 0.013
same,peptide microarray binding signal,[4]; [18],0.0505 ± 0.0048
B8,peptide microarray binding signal,"[1]; peptide modifications: H3K14me2 H3K18me3, binder concentration: 50 nM",0.00646 ± 0.00024
same,peptide microarray binding signal,"[1]; peptide modifications: H3K14me2 H3K18me3, binder concentration: 500 nM",0.009572 ± 8e-05
same,peptide microarray binding signal,"[2]; peptide modifications: H3K14me2 H3K18me3, binder concentration: 10 nM",0.00859 ± 0.00099
same,peptide microarray binding signal,"[2]; peptide modifications: H3K14me2 H3K18me3, binder concentration: 100 nM",0.0188 ± 0.0022
same,peptide microarray binding signal,[3]; [19],0.54 ± 0.11
same,peptide microarray binding signal,[3]; [20],0.4 ± 0.12
same,peptide microarray binding signal,[4]; [19],0.0567 ± 0.005
same,peptide microarray binding signal,[4]; [20],0.0291 ± 0.002
B9,peptide microarray binding signal,"[1]; peptide modifications: H3R17cit H3K18ac, binder concentration: 50 nM",0.00473 ± 9.3e-05
same,peptide microarray binding signal,"[1]; peptide modifications: H3R17cit H3K18ac, binder concentration: 500 nM",0.0124 ± 0.00036
same,peptide microarray binding signal,"[2]; peptide modifications: H3R17cit H3K18ac, binder concentration: 10 nM",0.00364
same,peptide microarray binding signal,"[2]; peptide modifications: H3R17cit H3K18ac, binder concentration: 100 nM",0.0114 ± 0.0017
same,peptide microarray binding signal,[3]; [21],0.003 ± 0.00042
same,peptide microarray binding signal,[3]; [22],0.0028 ± 0.00011
same,peptide microarray binding signal,[4]; [21],0.000634 ± 2.6e-05
same,peptide microarray binding signal,[4]; [22],0.000865 ± 2.4e-05
B10,peptide microarray binding signal,"[1]; peptide modifications: H3K18me3, binder concentration: 50 nM",0.0107 ± 0.00077
same,peptide microarray binding signal,"[1]; peptide modifications: H3K18me3, binder concentration: 500 nM",0.0257 ± 0.0005
same,peptide microarray binding signal,"[2]; peptide modifications: H3K18me3, binder concentration: 10 nM",0.00937 ± 0.00052
same,peptide microarray binding signal,"[2]; peptide modifications: H3K18me3, binder concentration: 100 nM",0.0178 ± 0.0018
same,peptide microarray binding signal,[3]; [23],0.257 ± 0.035
same,peptide microarray binding signal,[3]; [24],0.263 ± 0.14
same,peptide microarray binding signal,[4]; [23],0.0698 ± 0.0096
same,peptide microarray binding signal,[4]; [24],0.0292 ± 0.0022
